Results filed as inconclusive are left out. A call without a number means that no potency is given here. Activity calls are given as the source filed them. The call rests on the fitted dose curve; in most records, active means well fitted inhibition curve with a large enough effect; inconclusive means small, poorly fitted or top-dose-only effect; inactive means no such curve, though single readings can be large or run the other way.

The results in this text go back to PubChem BioAssay AID1508621 (National Center for Advancing Translational Sciences (NCATS), 2021).
Potency means the concentration at half of the fitted maximal effect.

The nature of this experiment: Confirmatory qHTS for Identification of Small Molecule Inhibitors of Huntingtin Promoter Activity. Further: nearly all actives have a fitted effect of over 65% in size. The note with it: HEK293 HTT promoter firefly luciferase reporter, 24 h; series mostly up to 57.5 µM. An outline of the steps:
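HEK293 luciferase reporter cells, 2,500/well, cultured 24 h, then exposed to compounds at up to 57.5 uM final for 24 h at 37C. Firefly luciferase luminescence read; normalized to vehicle (0%) and zero RLU (-100%).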
With `O=C(c1ccc2c(c1)N(Cc1ccccc1)C(=O)c1ccccc1S2(=O)=O)N1CCCCCC1`, the Potency result was “inactive”. Next, `O=C(Nc1ccc(Cl)c(Cl)c1)N(Cc1c[nH]c2ccccc12)C1CCCCC1`: “inactive”; `O=c1c(O)c(-c2ccc(O)cc2)oc2cc(O)cc(O)c12`: “inactive”; `Cc1cc(C)c(Cn2c3ccccc3c3cnn(CC(=O)N4CCCCC4)c(=O)c32)c(C)c1`: “inactive”. With `O=C1C2=C(Nc3ccccc3SC2c2ccc(C(F)(F)F)cc2)c2ccccc21` (stereo not drawn), the Potency is 19 µM (active). For the compound `O=C(C=Cc1ccc(O)cc1)c1ccc(O)cc1O`, the Potency result was “inactive”.

`COC[C@H](NC(=O)c1cnc(C)s1)C(=O)N[C@@H](COC)C(=O)N[C@@H](Cc1ccccc1)C(=O)[C@@]1(C)CO1`: the Potency was 0.301 µM (active). With `COc1cc(C[C@@H](CO)[C@H](CO)Cc2ccc(O)c(OC)c2)ccc1O`, the Potency entry is “inactive”.

For the compound `COc1cccc(N2CCN(C(=O)c3ccc4nc(N5CCC(C)CC5)sc4c3)CC2)c1`, the Potency is 8.49 µM (active). For the compound `CC(C)OCc1cc(CN2CCN(c3cccc(C(F)(F)F)c3)CC2)c(O)c2ncccc12`, the Potency is 9.53 µM (active).

Regarding `C#Cc1cccc(Nc2ncnc3cc(OC)c(OCCCCCCC(=O)NO)cc23)c1`, the Potency result is “inactive”.

Turning to `Cc1ccc2nc(CSc3nnc(NC(=O)COc4ccccc4)s3)cc(=O)n2c1`, the Potency result is “inactive”.

For `CCc1ccccc1-n1c(SCC(=O)Nc2ccc(C)cc2)nc2n[nH]c(C)c2c1=N`, the Potency is 13.5 µM (active).

As for `COc1cc2nc(N3CCCN(C)CC3)nc(NC3CCN(Cc4ccccc4)CC3)c2cc1OC`, the Potency is 26.9 µM (active).

On to `Cc1ccccc1OCC(=O)Nc1ccccc1C(=O)OCc1cc(=O)n2c(C)csc2n1`, for which the Potency result is “inactive”.

For `CC(C)[C@H](C(=O)Nc1ccc(C(=O)NO)cc1)c1ccccc1`, the Potency result is “inactive”. As for `COc1ccc(-c2nc(N3CCOCC3)c3sc(CN(C)c4ncc(C(=O)NO)cn4)cc3n2)cn1`, the Potency result is “inactive”. With `C#C[C@]1(O)CC[C@H]2[C@H]3CCc4cc(OC)ccc4[C@H]3CC[C@@]21C`, the Potency entry was “inactive”. As to `CCOc1ccc(Nc2ncnc3c2nc2n3CCCCC2)cc1`, the Potency result was “inactive”. For `Cc1ccc(C(=O)Nc2ccc(F)cc2)cc1S(=O)(=O)N1CCCCCC1`, the Potency result was “inactive”. Consider `COc1ccc(S(=O)(=O)c2cc3cc(C(C)(C)C)cc(O)c3oc2=O)cc1`, for which the Potency entry is “inactive”. As for `COc1ccc(-c2noc(N3CCC(C(=O)N4CCN(c5cccc(OC)c5)CC4)CC3)n2)cc1`, the Potency is 1.35 µM (active).

Consider `Cc1cc(Nc2cccc(C(F)(F)F)c2)nc2ccc(NC(=O)c3cccnc3)cc12`, for which the Potency is 19 µM (active). Consider `CC(C)c1ccc(C2=CC(c3cccc(Cl)c3)n3c(nc4ccccc43)N2)cc1` (stereo not drawn), for which the Potency entry is “inactive”.

For the compound `CCn1cc(C(=O)N2CCN(c3ccc(C)cc3)C(C)C2)c(=O)c2cc(S(=O)(=O)N3CCCC3)ccc21` (stereo not drawn), the Potency entry is “inactive”.

As for `Cc1cccc(N2CCN(C(=O)c3ccc(NC(=O)c4nsc5ccccc45)cc3)CC2C)c1` (stereo not drawn), the Potency result is “inactive”. For `CC(C)C[C@@H](C=O)NC(=O)[C@H](CC(C)C)NC(=O)[C@H](CC(C)C)NC(=O)OCc1ccccc1`, the Potency is 2.13 µM (active). Next, `CCOc1ccc(C(=O)Nc2ccc(S(=O)(=O)N3CCCCC3c3cccnc3)cc2)cc1` (stereo not drawn): 21.3 µM (active). Next, `CCOc1ccc(-n2c(/C=C/c3cccc(F)c3)nc3cc(OC)c(OC)cc3c2=O)cc1`: “inactive”; `O=C(NCCC1=CCCCC1)c1ccc2c(c1)N(Cc1cccc(Cl)c1)C(=O)c1ccccc1S2(=O)=O`: “inactive”. As to `Cc1cc(C)cc(NC(=O)Nc2cccs2)c1`, the Potency entry was “inactive”. In the case of `CCCCc1nc2cc(C=CC(=O)NO)ccc2n1CCN(CC)CC`, the Potency result is “inactive”. On to `O=C(NCc1cccs1)c1ccc(Cn2c(SCc3ccc(F)cc3)nc3cccnc32)cc1`, for which the Potency entry was “inactive”. Take `CCS(=O)(=O)c1oc(-c2ccc(F)cc2)nc1S(=O)(=O)c1ccc(Br)cc1`: the Potency entry was “inactive”.

Take `Cc1cccc(C2C=C(c3ccc(F)cc3)Nc3nc4ccccc4n32)c1` (stereo not drawn): the Potency result is “inactive”. Consider `Cc1ccc(CN(C(=O)c2ccc(OCC(C)C)cc2)c2ccccn2)o1`, for which the Potency entry is “inactive”. Regarding `O=C(CSc1ccc(-c2ccccn2)nn1)Nc1ccc(F)c(F)c1`, the Potency entry is “inactive”. As for `COc1ccc(Nc2nc(-c3ccc(C)cc3)nc3ccccc23)c(OC)c1`, the Potency entry was “inactive”.
